Measurements from PubChem BioAssay (Tox21).
Activity calls are given as the source filed them. Entries that show only a call come without a potency. The call rests on the fitted dose curve.

Target: Acetylcholinesterase (Homo sapiens) (UniProt P22303)
Experiment: Acetylcholinesterase (AChE) small molecule antagonists: enzyme-based qHTS assay with human liver microsomes (AID 1347399); further: nearly all actives have a fitted effect of over 60% in size
Conditions: Potency: qHTS inhibition; outcome: qHTS inhibition; series mostly up to 115 µM
Summary of the method: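 Recombinant human AChE (50 mU/mL in the enzyme mix) and human liver microsomes (0.25 mg/mL final) were preincubated with compound and NADPH (0.25 mg/mL final) for 30 min at 37 C. Acetylthiocholine/DTNB was then added; thiocholine was read colorimetrically after 10 min at room temperature.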

Sequence of Acetylcholinesterase (Homo sapiens) (P22303 whole entry, looked up): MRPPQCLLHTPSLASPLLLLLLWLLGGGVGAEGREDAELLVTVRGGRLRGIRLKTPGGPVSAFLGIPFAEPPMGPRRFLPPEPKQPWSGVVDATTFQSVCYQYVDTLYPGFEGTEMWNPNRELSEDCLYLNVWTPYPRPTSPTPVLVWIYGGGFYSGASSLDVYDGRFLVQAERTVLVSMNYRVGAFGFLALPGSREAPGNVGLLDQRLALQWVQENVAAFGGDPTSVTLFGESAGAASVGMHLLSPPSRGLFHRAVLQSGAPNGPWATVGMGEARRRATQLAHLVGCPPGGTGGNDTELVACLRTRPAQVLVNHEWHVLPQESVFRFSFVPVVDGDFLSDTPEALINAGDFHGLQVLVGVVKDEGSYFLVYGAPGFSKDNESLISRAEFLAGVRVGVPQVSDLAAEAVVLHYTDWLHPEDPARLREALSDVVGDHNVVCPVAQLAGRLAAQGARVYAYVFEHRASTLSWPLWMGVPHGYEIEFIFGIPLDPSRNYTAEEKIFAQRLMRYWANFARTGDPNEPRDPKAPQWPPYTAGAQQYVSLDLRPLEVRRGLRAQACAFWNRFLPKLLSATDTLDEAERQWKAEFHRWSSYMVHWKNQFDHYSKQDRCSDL

Row | SMILES | Potency | activity change, negative = inhibition
1 | COc1ccc([C@@H]2Sc3ccccc3N(CCN(C)C)C(=O)[C@@H]2OC(C)=O)cc1 | inactive | –
2 | CC(=O)NS(=O)(=O)c1ccc(N)cc1 | inactive | –
3 | Oc1ccc(C2(c3ccc(O)c(C4CCCCC4)c3)CCCCC2)cc1C1CCCCC1 | inactive | –
4 | NC(N)=NCCC[C@H](N)C(=O)O | – | -0.0087% [at 10.5 µM] (inactive)
5 | CC1(C)C(=O)N(Cl)C(=O)N1Br | inactive | –
6 | Nc1ccc(O)c(C(=O)O)c1 | inactive | –
7 | CC(C)CNCC(C)C | inactive | –
8 | C=CC(=O)OCC(O)COc1ccccc1 (configuration not stated) | inactive | –
9 | CCCCCOC(=O)COc1cc(N2C(=O)C3=C(CCCC3)C2=O)c(F)cc1Cl | inactive | –
10 | CC(C)(Oc1ccc(Cl)cc1)C(=O)OCCCOC(=O)C(C)(C)Oc1ccc(Cl)cc1 | inactive | –
11 | CC(=O)c1ccc(Cl)c(Cl)c1Cl | inactive | –
12 | CC(C)CCCCCCOC(=O)C1CCCCC1C(=O)OCCCCCCC(C)C (configuration not stated) | inactive | –
13 | COCCOCCOCCO | inactive | –
14 | O=C(O)CC(O)C(=O)O (configuration not stated) | inactive | –
15 | CC(=O)CCC=C(C)C | inactive | –
16 | OCc1ccc(Cl)cc1Cl | inactive | –
17 | CC(C)c1cccc(C(C)C)c1N1C(=O)c2ccc(O)cc2C1=O | inactive | –
